Experimental data taken from PubChem BioAssay (NCI).
Compounds without any hit were thinned out: in the full panel of roughly 83,000, 20% have a hit.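 Note: values are percent growth. 100 is the growth of untreated cells, values between 100 and 0 indicate rising inhibition; between -100 and 0 indicates cell death.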 Values without a mark were called inactive. Activity calls are given as the source filed them. Rule for the calls: active = growth percent below 10; inactive = the rest.

Test system: MDA-MB-468 breast
Assay: NCI-60 one-dose screen, 48 h (100 = growth as untreated, 0 = no growth, -100 = all killed)
Settings: 10 µM unless noted

Compound | growth
Cc1nn(Cc2ccccc2)cc1C(=O)Nc1sc2c(c1C(N)=O)CCC(=O)C2 | 47.2%
O=C(/C=C\c1ccco1)/C=C/c1ccco1 | 102%
COc1ccc(N2C(=O)c3cc(Cl)ccc3NC2SCc2ccccc2)cc1 (configuration not stated) | 98.1%
O=C(O)COc1ccc2c(=O)c3sc4c(=O)c5ccccc5c(=O)c4c3c(=O)c2c1 | 26.4%
Nc1c(C(=O)Nc2cccc(Br)c2)sc2nc3c(cc12)C(O)CCC3 (configuration not stated) | 29.8%
COc1ccc(/C=c2\sc3n(c2=O)NC2C(N=3)N(C)C(=O)N2C)cc1 (configuration not stated) | 99%
CC1(C)C=CC[C@]2(C)[C@H]3CC[C@@H]4[C@H]5[C@H](C(=O)/C=C/c6cccnc6)CC[C@]5(CO)CC[C@@]4(C)[C@]3(C)CC[C@@H]12 | -60.7% (active)
O=C1CC[C@@H](C(=O)N[C@H]2CSSC[C@@H](C(=O)N/C=C/c3ccc(O)cc3)NC(=O)[C@H](Cc3ccccc3)NC(=O)[C@@H]3CCCN3C(=O)[C@@H]3CCCN3C2=O)N1 | 89.5%
CCN(CC)c1ccc(/C=C/c2ccc3cc(C)ccc3[n+]2CC)cc1 | -24% (active)
Cc1[nH]c(C(=O)Nc2ccccc2OCc2cccc(C(=O)NC3CCNC3)c2)c(Cl)c1Cl (configuration not stated) | 22%
CC(CN1CCCCC1)C(=O)c1ccccc1 (configuration not stated) | 105%
O=C1OC(=O)C2C1C1(Cl)C(Cl)=C(Cl)C2(Cl)C2C(=O)OC(=O)C21 (configuration not stated) | 94.3%
O=C1c2cc3c(cc2-c2c1c1cc(F)c(F)cc1c(=O)n2CCCn1ccnc1)OCO3 | -53.6% (active)
COc1cc(CNC(=O)/C=C/c2ccccc2)ccc1OCC(=O)NO | 92.5%
CCc1ccc(/C(C#N)=C/C=C/c2ccccc2)cc1 | -13.9% (active)
COc1ccc(-c2nc3ccccn3c2-c2nc3ccc(Cl)cc3[nH]2)cc1 | 77.7%

Compound | growth
CN1CCN(Cc2ccc(NC(=O)c3cncc(C#Cc4c(N)ncc5ccccc45)c3)cc2C(F)(F)F)CC1 | -71.6% (active)
CCCCCCCCCCC(CN(CC)CC)C(O)c1ccccc1 (configuration not stated) | -61.2% (active)
COc1ccc(-c2nn(-c3cccc(NC(=O)Nc4ccc(Cl)c(C(F)(F)F)c4)c3)cc2-c2ccncc2)cc1Cl | 23.1%
CCOc1cc(N)ccc1C(=O)NCCCN(CC)CC | 85%
C=CC(C)(O)CC/C=C(\CO)C(=O)OC1C(C)OC(O[C@](C)(C=C)CC/C=C(\CO)C(=O)O[C@H]2C[C@@]3(C(=O)OC4OC(CO)C(O)C(O)C4OC4OC(C)C(OC5OC(CO)C(O)C5O)C(OC5OC(CO)C(O)C(O)C5O)C4O)C(CC2(C)C)C2=CCC4[C@@]5(C)CC[C@H](OC6OC(COC7OC(C)C(O)C(O)C7OC7OCC(O)C(O)C7O)C(O)C(O)C6NC(C)=O)C(C)(C)C5CC[C@@]4(C)[C@]2(C)C[C@H]3O)C(O)C1O (some centres not stated) | 19.9%
[O-]/[N+](=C\c1ccccc1)CC1(O)CCCCC1 | 108%
C[C@]12CCC(=O)C=C1CCC1C2[C@@H](O)C[C@@]2(C)C1CC[C@]2(O)C(=O)COC(=O)CCC(=O)O (some centres not stated) | 109%
COC12C=C/C(=C(/C(=O)OCCSc3ccnn3C)C(=O)CCCCCCCCC3(OC)C=C/C(=C(/C(=O)OCCSc4ccnn4C)C(=O)CCCCCCCC1)O3)O2 | -6.23% (active)
Cc1c2c(cc[n+]1Cc1ccccc1)c1ccc(OCc3ccccc3)cc1n2Cc1ccccc1 | -42.3% (active)
NCC(=O)NC(CC(=O)O)C(=O)O (configuration not stated) | 102%
C=C(C)[C@@H]1CC[C@]2(C(=O)OC)CC[C@]3(C)[C@H](CC[C@@H]4[C@@]5(C)C/C(=C/c6ccc(OC)cc6)C(=O)C(C)(C)[C@@H]5CC[C@]43C)[C@@H]12 | 76%
Clc1cccc(/C=N/Nc2nc(N/N=C/c3cccc(Cl)c3Cl)nc(N3CCCCC3)n2)c1Cl | 92.8%
Cc1nc2cc(-n3c(-c4ccc(F)cc4)nc4ccccc4c3=O)ccc2n1Cc1ccccc1 | 15.2%
O=C1c2c(c(=O)[nH]c3ccccc23)CCN1Cc1ccccc1 | 101%
COc1ccc(/C=C2\CN(C(=O)C(Cl)Cl)C/C(=C\c3ccc(OC)c(OC)c3)C2=O)cc1OC | -14.2% (active)
C[n+]1cc2cc3c(cc2c2ccccc21)OCO3 | -21.2% (active)
